Source: PubChem BioAssay (National Center for Advancing Translational Sciences (NCATS))
An excerpt weighted towards active compounds, which were near 2.3% of everything screened.
HTT ATP protect: protects HTT-Q103 PC12 cells, measured by ATP. PC12 HTT-Q103 induced, cytoprotection, ATP luminescence, 40 h. Potency, µM (doses to about 56.4 µM), without a hit: cytoprotection (ATP increase), usual class: activators. 0.14% of 230,000 active; note: potency is the fitted concentration of half-maximal effect; % of control where 0% means no effect; nearly all actives have a fitted effect of over 45% in size
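Quantitative HTS on tebufenozide-induced (100 nM) PC12 cells expressing HTTQ103 exon 1–GFP; compounds tested as a concentration series; survival measured via cellular ATP.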
JMJD2E inh: blocks human JMJD2E demethylase activity. B2RXH2. JMJD2E catalytic domain, FDH-coupled NADH fluorescence (FDH is formaldehyde dehydrogenase). Potency, µM (top dose mostly 57.1 µM), inactives show at the top dose activity change, negative = inhibition, usual class: inhibitors. 1.6% of 230,000 active. AID 2147; active = well fitted inhibition curve with a large enough effect, not every such curve was filed as active; inconclusive = small, poorly fitted or top-dose-only effect, or another doubt; inactive = no such curve, though single readings can be large or run the other way;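 note: potency is the fitted concentration of half-maximal effect; 0% = wells with enzyme and -100% = buffer wells without enzyme; nearly all actives have a fitted effect of over 50% in size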
RGS12 GoLoco inh: RGS12 GoLoco-Gai1 interaction inhibition; P63096; Potency, µM (highest dose often 61.6 µM), for the others: at the highest dose activity, negative = inhibition, hits mostly inhibitors; Gai1:RGS12 GoLoco peptide FP, rhodamine, 10 min; 0.44% of 230,000 active; active = well fitted inhibition curve with a large enough effect, not every such curve was filed as active; inactive = no such curve, though single readings can be large or run the other way; note: potency is the fitted concentration of half-maximal effect; % is set by controls: 0 for no effect and ±100 for the full control effect; nearly all actives have a fitted effect of over 30% in size
HttQ103 aggreg: reduces HttQ103-GFP aggregates in PC12 cells; AID 1688; Potency, µM (series often up to 46.1 µM), for inactives: at the highest dose activity change, negative = inhibition, actives largely listed as inhibitors; 1.1% of 220,000 active; PC12 HttQ103-GFP aggregates, Acumen cytometry, 40 h; note: potency is the fitted concentration of half-maximal effect; % is set by controls: 0 for no effect and ±100 for the full control effect; nearly all actives have a fitted effect of over 60% in size
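Aggregate formation scored by laser-scanning cytometer (488 excitation, 500–530 emission) in lysed PC12 cells expressing Q103-GFP after 100 nM tebufenozide induction; library tested in dose series, with ATPLite reagent added in the multiplex.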
VDR inhibitor: vitamin D3 receptor (human) inhibition; 0.93% of 400,000 active; VDR-SRC2-3 peptide fluorescence polarization, 2 h; P11473; Potency, µM, without a hit: max response, negative = inhibition, usual class: inhibitors; note: potency is the fitted concentration of half-maximal effect; % is set by controls: 0 for no effect and ±100 for the full control effect
Target sequence (P11473 whole entry, looked up): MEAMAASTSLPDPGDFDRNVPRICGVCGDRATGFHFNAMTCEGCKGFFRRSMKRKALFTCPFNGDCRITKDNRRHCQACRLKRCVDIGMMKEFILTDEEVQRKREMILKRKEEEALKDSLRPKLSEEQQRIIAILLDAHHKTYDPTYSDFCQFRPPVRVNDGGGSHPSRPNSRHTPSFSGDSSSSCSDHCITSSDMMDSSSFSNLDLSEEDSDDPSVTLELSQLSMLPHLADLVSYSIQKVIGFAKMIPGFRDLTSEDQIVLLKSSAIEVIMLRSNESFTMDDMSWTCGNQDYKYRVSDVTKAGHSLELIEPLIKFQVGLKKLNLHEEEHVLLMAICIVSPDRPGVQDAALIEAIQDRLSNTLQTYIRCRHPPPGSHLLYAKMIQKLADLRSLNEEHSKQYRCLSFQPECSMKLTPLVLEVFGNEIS
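Measured by FP: displacement of SRC2-3 coactivator peptide from VDR by library compounds, following a two-hour ambient incubation.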
Coupling enz: inhibits coupling enzyme system, counter-screen for aldolase hits; coupling enzyme system counterscreen, AmpLite Red fluorescence; activity change, negative = inhibition, % at 58.2 µM, hits read low; 0.67% of 290,000 active; AID 2472; in the data active = activity change below about -30%; note: % is set by controls: 0 for no effect and ±100 for the full control effect
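Counterscreen lacking aldolase: glyceraldehyde-3-phosphate coupling-enzyme reagent preincubated 10 min at RT with compound (at 57.5 uM final), then substrate/coupling system with AmpLite Red added; fluorescence read at 525/598 nm after 20 min RT.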
Numbers without * were called inactive; ? = inconclusive; . = not tested or not shown; ! = not confirmed by another sample; [ ] = remark or other dose. Unless noted, calls come from the whole dose curve; as a rule, active = well fitted curve in the direction sought with a large enough effect; inconclusive = small, poorly fitted or top-dose-only effect, or another doubt; inactive = no such curve, though single readings can be large; an effect the other way counts as inactive or inconclusive.

SMILES | HTT ATP protect | JMJD2E inh | RGS12 GoLoco inh | HttQ103 aggreg | VDR inhibitor | Coupling enz
O=C(Nc1ccc(Cl)cc1)N1CCN(c2ccc3nnc(-c4ccc(F)cc4)n3n2)CC1 | -13.6%[10 µM] | ? | 0.2% | 22.4µM* | -6.6% | 1.3
COc1cccc(-n2c([S-])c(C(=O)Nc3ccc(S(=O)(=O)N4CCOCC4)cc3)[n+]3cc(C(N)=O)ccc23)c1 | -28.8%[10 µM] | 14.1µM* | 24.1% | -7.8%[9.22 µM] | 23.5% | -10.5
O=C(Nc1cc(S(=O)(=O)N2CCOCC2)ccc1N1CCCC1)c1ccc(F)cc1 | . | . | . | . | 39.8µM* | .
Cc1cc(C)c(C)c(S(=O)(=O)NC(C)C(=O)O)c1C (centres undefined) | 18.2%[10 µM] | -5.6% | 2.3% | -2.5%[9.22 µM] | -9.6% | 5.0
COc1ccc(N=Cc2cc3c(cc2O)OC(N)=C(C#N)C3c2ccccc2)cc1 (centres undefined) | 6.8%[1.9 µM] | ? | 51.8% | 7.94µM* | -19.0% | -11.1
COc1cc(/C=C/C(=O)c2ccc(C)cc2)ccc1OCC#N | -13.5%[10 µM] | -2.7% | 7.2% | 6.4% | 50.1µM* | 2.7
O=Cc1ccc(O)c2ncccc12 | -44.2%[10 µM] | 3.16µM* | 3.3% | -36.1%[9.22 µM] | 2.8% | -3.4
CC(C)NC(=O)c1cc2c(-c3ccc(Cl)cc3)nn(C)c2s1 | -25.6% | 8.91µM* | 6.1% | 23.3% | 1.5% | 3.1
CC1CC(CC(=O)NNc2nc(-c3ccccc3)cs2)C(=O)O1 (centres undefined) | -66.5% | 7.9% | -2.4% | 0.5% | 0.4% | 0.3
C[Si](C)(C)O[Si](C)(C)C | 9.0% | . | 7.5% | -4.6% | 5.4% | .
Cc1nn(Cc2ccc(Cl)cc2Cl)c(C)c1NC(=O)CCl | -5.1%[10 µM] | -1.1% | -23.8% | 3.55µM* | -8.4% | -0.8
CCCCS(=O)(=O)c1oc(-c2cccs2)nc1S(=O)(=O)c1ccc(F)cc1 | . | . | . | . | 10µM* | .
Oc1ccc2ccccc2c1-c1sc(Nc2ccccc2)n[n+]1-c1ccc(F)cc1 | . | . | . | . | -8.3% | -1.4
COc1cc2c(cc1OC)C(c1ccc(-c3cc(Cl)ccc3Cl)o1)=NCC2 | -52.0%[10 µM] | ? | 17.9% | 4.7% | 2.3% | -8.8
COc1ccccc1Nc1nc(-c2ccccc2F)nc2ccccc12 | . | . | . | . | 7.0% | .
COc1ccc(NC(=O)NCCN2CCN(c3cccc(Cl)c3)CC2)cc1 | -7.9%[10 µM] | 5.4% | -1.4% | 12.9% | -7.3% | -32.0*
COc1ccc(NC(=O)CCCN2C(=O)CN(C)C2=O)cc1Cl | . | . | . | . | -8.7% | .
CC1(CC(=O)N/N=C/c2cc(Br)c(O)cc2O)OCCO1 | 13.2% | 25.1µM* | 2.0% | -26.0% | -8.4% | 0.4
Oc1cccc(-c2nc3ncccn3c2Nc2cccc(C(F)(F)F)c2)c1 | . | . | . | . | -1.7% | .
O=C(CCN1C(=O)[C@@H]2Cc3ccccc3CN2C1=O)NCc1ccc(Cl)cc1 | . | . | . | . | -2.8% | .
CC1=CN2C(=N)/C(=C/c3ccco3)C(=O)N=C2S1 | . | -5.4% | 9.3% | 4.9% | -10.7% | -2.7
Cc1ccc(N(C)C(=O)N2CCN(S(=O)(=O)c3ccc4ccccc4c3)CC2)cc1 | 11.2%[10 µM] | 1.8% | 2.4% | 11.2µM* | -13.2% | -1.9
Cc1ccc(C(=O)CSc2nnc(-c3ccco3)n2C)cc1 | . | 5.1% | 4.3% | . | 50.1µM* | 1.7
CCCCN(C)C(=O)Cc1c(OC)ccc2cc(Br)ccc12 | . | -22.8% | 14.7% | -16.8% | 22.4µM* | 1.8
COc1ccc(NC(=O)c2cccc(OC(F)F)c2)cc1Cl | -6.6% | 0.6% | 6.3% | -16.1% | -2.4% | -10.4
Cc1c(CBr)[n+](=O)c2c(n1[O-])C(Br)CCC2Br (centres undefined) | -9.6%[10 µM] | 28.2µM* | -16.5% | 20.1%[9.22 µM] | 35.5µM* | -5.4
O=C(O)c1c2ccccc2cc2ccccc12 | -0.1% | ? | -1.5% | . | -10.5% | 4.3
CC(C)Cn1c(N)c(S(=O)(=O)c2cccs2)c2nc3ccccc3nc21 | -5.1%[0.074 µM] | ? | 26.2% | 12.2% | -5.7% | -31.2*
COCCn1c(C)cc(/C=C(\C#N)C(=O)OCC(=O)N(C)c2c(N)n(Cc3ccccc3)c(=O)[nH]c2=O)c1C | . | . | . | . | -5.3% | .
CC1(C)OC1COc1c2ccoc2cc2oc(=O)ccc12 (centres undefined) | -5.8%[10 µM] | 31.6µM* | 15.3% | -1.1%[9.22 µM] | -23.2% | -0.7
